Results on seven compounds are retold here after PubChem BioAssay (Tox21).

Unmarked numbers belong to inactive results. Records with an inconclusive call do not appear. Active and inactive are the calls of the source. Unless noted, calls come from the whole dose curve; as a rule, active = well fitted curve in the direction sought with a large enough effect in the repeat runs; inconclusive = weak or mixed curves; inactive = no such curve, though single readings can be large; an effect the other way counts as inactive or inconclusive.

Assay [1] can be described thus: qHTS assay for small molecule agonists of the p53 signaling pathway (AID 651631; calls by dose curve; note: nearly all actives have a fitted effect of over 15% in size; note: potency is the fitted concentration of half-maximal effect). The method in brief: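 HCT-116 p53RE-bla reporter line, 16 h compound treatment at 37 °C, then fluorescence after 2 h with B/G FRET substrate.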
A general note: In qHTS, concentration-response curves come from the screen itself.

The nature of assay [2]: qHTS assay for small molecules that induce genotoxicity in human embryonic kidney cells expressing luciferase-tagged ATAD5 (AID 651632). Note: nearly all actives have a fitted effect of over 15% in size. Note: potency is the fitted concentration of half-maximal effect. Put shortly: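 ATAD5-luc HEK293T, 2,000 cells/well; cpd or DMSO pin-transferred; 16 hr, 37C/5% CO2; Amplite 30 min RT; luminescence.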
A short description of assay [3]: qHTS assay for small molecule agonists of the p53 signaling pathway - cell viability (AID 651633; calls by dose curve; note: nearly all actives have a fitted effect of over 30% in size; note: potency is the fitted concentration of half-maximal effect). The method in brief:
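p53RE-bla cells were treated with compound for 16 hours at 37 C. Cytotoxicity was then measured as CellTiter-Glo luminescence after 30 min at room temperature.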

Assay [4] is described as follows: qHTS assay for small molecules that induce genotoxicity in human embryonic kidney cells expressing luciferase-tagged ATAD5 - cell viability (AID 651634; calls by dose curve; note: nearly all actives have a fitted effect of over 25% in size). Put shortly:
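Fluorescence from CellTiter-Fluor, reporting protease activity within live cells, served as the viability read-out. HEK293T cells carrying luciferase-tagged ATAD5 had been treated with compound for 15.5 hr at 37C.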

Assay [5] in a line: qHTS assay for small molecule disruptors of the mitochondrial membrane potential (AID 720635). Note: potency is the fitted concentration of half-maximal effect. The method in brief:
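HepG2 cells exposed to compound 1 hr at 37C, then Mito-MPS dye 30 min. Ratio read of aggregate (540/590 nm) versus monomer (490/535 nm) fluorescence.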

Assay [6] in a line: qHTS assay to test for compound auto fluorescence at 590 nm (red) in HepG2 cells (AID 720674). Put shortly: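 HepG2 cells, 2,000 per well in MEM with 10% FBS, attached overnight at 37 C, then got 23 nL compound or DMSO. After 1 hr at 37 C, 5% CO2, red fluorescence was read at 540/590 nm against Rose Bengal sodium as reference.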
A short description of assay [7]: qHTS assay to test for compound auto fluorescence at 535 nm (green) in HepG2 cells (AID 720675).
A short description of assay [8]: qHTS assay to test for compound auto fluorescence at 460 nm (blue) in HEK293 cells (AID 720678). The method in brief:
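HEK293, 2,000 cells/well, 10% dialyzed FBS; attach 4-5 hr 37C; pin compound or DMSO; o/n 37C/5% CO2; fluorescence 405/460 nm; triamterene-equivalent units.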

The nature of assay [9]: qHTS assay to test for compound auto fluorescence at 590 nm (red) in HEK293 cells (AID 720679). The method in brief:
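Intensity at 540nm excitation and 590nm emission is reported as Rose Bengal sodium-equivalent autofluorescence. Measurements followed overnight exposure (37C, 5% CO2) of HEK293 cells, 2,000 per well, to 23 nL compound.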

A short description of assay [10]: qHTS assay to test for compound auto fluorescence at 535 nm (green) in HEK293 cells (AID 720680).
The nature of assay [11]: qHTS assay to test for compound auto fluorescence at 460 nm (blue) in HEK293 cell free culture (AID 720681). The method in brief:
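Compounds were added to cell-free DMEM with 10% FBS and fluorescence read directly. The blue channel used 405 nm excitation and 460 nm emission, with triamterene as the reference fluorophore.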

Assay [12] can be described thus: qHTS assay to test for compound auto fluorescence at 535 nm (green) in HEK293 cell free culture (AID 720682). Put shortly:
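Steps: dispense DMEM/10% FBS into empty wells; pin in compound or DMSO; measure fluorescence at 485/535 nm. Values are fluorescein equivalents.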

Assay [13] is described as follows: qHTS assay to test for compound auto fluorescence at 590 nm (red) in HEK293 cell free culture (AID 720683). Put shortly: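 Cell-free wells of DMEM with 10% FBS received compound, and intrinsic fluorescence was read at excitation/emission 540/590 nm. Values expressed as equivalence to Rose Bengal sodium.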
Assay [14] is described as follows: qHTS assay to test for compound auto fluorescence at 590 nm (red) in HepG2 cell free culture (AID 720684). Put shortly:
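Compound was pinned into wells holding MEM with 10% FBS and no cells, and red fluorescence was read at Ex/Em 540/590 nm. Signal is expressed as auto fluorescence equivalency relative to Rose Bengal sodium.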

The nature of assay [15]: qHTS assay to test for compound auto fluorescence at 460 nm (blue) in HepG2 cell free culture (AID 720685). The method in brief: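 Compound (23 nL) or DMSO pinned into cell-free MEM with 10% FBS; blue fluorescence read at 405/460 nm excitation/emission, expressed as auto-fluorescence equivalency to triamterene.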
Assay [16] is described as follows: qHTS assay to test for compound auto fluorescence at 535 nm (green) in HepG2 cell free culture (AID 720686).
Assay [17] in a line: qHTS assay to test for compound auto fluorescence at 460 nm (blue) in HepG2 cells (AID 720687). Put shortly:
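HepG2 cells in MEM with 10% FBS, attached overnight at 37 C, were exposed to compound or DMSO for 1 hr at 37 C, 5% CO2. Blue fluorescence was read at 405/460 nm, with triamterene as reference fluorophore.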

The target in assay [18] is Glucocorticoid receptor (Homo sapiens) (UniProt P04150). Kind of assay: qHTS assay to identify small molecule agonists of the glucocorticoid receptor (GR) signaling pathway (AID 720691; active = well fitted activation curve with a large enough effect in the signal ratio in the repeat runs, not every such curve was filed as active; the % refers to the signal ratio). The method in brief: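 Fluorescence intensity from LiveBLAzer B/G FRET substrate (2 h, room temperature) reports beta-lactamase expression driven by the glucocorticoid response element in GR-bla HeLa cells after 18 h compound exposure at 37 C.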

For assay [19] the target is unchanged. Kind of assay: qHTS assay to identify small molecule antagonists of the glucocorticoid receptor (GR) signaling pathway (AID 720692; active = well fitted inhibition curve with a large enough effect in the signal ratio in the repeat runs, not every such curve was filed as active; the % refers to the signal ratio). The method in brief:
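HeLa GR-bla cells; cmpd + dex 5 nM final, 18 h 37 C; LiveBLAzer B/G FRET substrate 2 h RT; fluorescence intensity read. Antagonist mode, qHTS.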

Assay [20] is described as follows: qHTS assay for small molecule disruptors of the mitochondrial membrane potential - cell viability (AID 720634; calls by dose curve; note: nearly all actives have a fitted effect of over 20% in size; note: potency is the fitted concentration of half-maximal effect). Put shortly: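 Cells: HepG2, 2,000/well, attached overnight. Compound 1 hr, 37 C/5% CO2. +m-MPI dye, +CellTiter-Glo 30 min RT. Readout: luminescence (ATP).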

Sequence of Glucocorticoid receptor (Homo sapiens) (P04150 whole entry, looked up): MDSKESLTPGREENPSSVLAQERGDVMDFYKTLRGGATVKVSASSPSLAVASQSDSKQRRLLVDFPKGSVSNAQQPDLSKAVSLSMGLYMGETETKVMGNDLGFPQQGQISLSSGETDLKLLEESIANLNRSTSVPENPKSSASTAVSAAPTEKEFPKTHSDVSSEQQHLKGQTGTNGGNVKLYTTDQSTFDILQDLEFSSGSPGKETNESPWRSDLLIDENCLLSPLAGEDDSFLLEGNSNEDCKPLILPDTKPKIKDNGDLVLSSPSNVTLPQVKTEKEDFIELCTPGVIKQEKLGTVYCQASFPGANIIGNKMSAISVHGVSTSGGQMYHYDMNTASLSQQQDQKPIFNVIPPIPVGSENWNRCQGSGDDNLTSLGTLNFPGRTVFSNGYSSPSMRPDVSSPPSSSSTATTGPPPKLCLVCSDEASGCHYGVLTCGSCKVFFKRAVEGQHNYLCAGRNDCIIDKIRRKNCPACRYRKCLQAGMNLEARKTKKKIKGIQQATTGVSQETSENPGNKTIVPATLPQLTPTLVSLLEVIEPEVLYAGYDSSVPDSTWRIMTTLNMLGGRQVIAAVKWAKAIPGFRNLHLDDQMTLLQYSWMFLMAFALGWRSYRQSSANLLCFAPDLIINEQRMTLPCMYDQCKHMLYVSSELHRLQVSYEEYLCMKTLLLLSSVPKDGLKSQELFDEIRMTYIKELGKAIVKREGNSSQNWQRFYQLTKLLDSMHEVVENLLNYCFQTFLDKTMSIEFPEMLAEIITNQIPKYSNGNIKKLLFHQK

Consider `CC(C)CCOC(=O)/C=C/c1ccccc1`, for which the Potency result in [1], in assay [2], in assay [3], in assay [4], in [5] and in assay [6] was “inactive” throughout. The Potency entry in assay [7], in assay [8], in assay [9], in [10], in assay [11] and in assay [12] was “inactive” each time. In addition, the Potency result in assay [13], in assay [14], in assay [15], in assay [16], in [17] and in [18] was “inactive” throughout. Besides, the Potency result in assay [19] was “inactive”.

`CCOC(=O)Cn1cccc1-c1nc(-c2ccc(OC)cc2)c(-c2ccc(OC)cc2)s1`: in assay [1], the Potency was 29.8 µM (active). The Potency entry in assay [3], in assay [4], in [20], in assay [5], in [6] and in assay [7] was “inactive” throughout. Besides, the Potency entry in [8], in assay [9], in assay [10], in assay [11], in assay [12] and in assay [13] was “inactive” in each case. The Potency entry in assay [14], in assay [15], in [16], in [17] and in assay [18] was “inactive” each time.

`CCCCNS(=O)(=O)c1ccc(C)cc1`: the Potency result in [1], in assay [3], in assay [4], in assay [20], in assay [5] and in [6] was “inactive” each time. For the same compound, the Potency entry in [7], in assay [8], in assay [9], in assay [10], in assay [11] and in assay [12] was “inactive” in each case. The Potency result in [13], in assay [14], in [15], in assay [16], in assay [17] and in [18] was “inactive” in each case.

Take `CCc1oc2ccccc2c1C(=O)c1cc(I)c(O)c(I)c1`: the Potency in assay [1] is 23.7 µM (active); in assay [3], 26.6 µM (active); in assay [20], 26.6 µM (active); in assay [5], 2.66 µM (active). Also, the Potency result in assay [2], in [6], in [7], in [8], in assay [9] and in assay [10] was “inactive” each time. The Potency entry in assay [11], in assay [12], in [13], in assay [14], in [16] and in assay [17] was “inactive” in each case.

Turning to `OC[C@H]1O[C@H](O[C@H]2O[C@H](CO)[C@@H](O)[C@H](O)[C@H]2O)[C@H](O)[C@@H](O)[C@@H]1O`, the Potency entry in [1], in assay [3], in [4], in assay [20], in assay [5] and in [6] was “inactive” each time. The Potency entry in [7], in assay [8], in assay [9], in assay [10], in [11] and in [12] was “inactive” each time. Also, the Potency entry in [13], in [14], in assay [15], in assay [16], in [17] and in assay [18] was “inactive” each time. Besides, the Potency result in assay [19] was “inactive”.

Take `c1cnccn1`: the Potency result in [1], in assay [2], in [3], in assay [4], in [6] and in assay [7] was “inactive” each time. Also, the Potency entry in assay [9], in [10], in assay [11], in [12], in assay [13] and in [14] was “inactive” in each case. In addition, the Potency result in assay [15], in assay [16] and in [17] was “inactive” each time.

Regarding `COc1ccc(-c2coc3cc(O)ccc3c2=O)cc1`, the Potency in [2] is 1.72 µM (active); in [5], 10.9 µM (active). The Potency result in [3], in assay [4], in assay [20], in [6], in assay [7] and in assay [8] was “inactive” in each case. The Potency entry in assay [9], in assay [10], in assay [11], in [12], in assay [13] and in [14] was “inactive” throughout. Moreover, the Potency entry in assay [16], in assay [17] and in assay [18] was “inactive” each time.
